From paper PMC13494018
Values without a mark were called inactive. How the calls were made is not given here.

B1: d1r6_design_ppi_2_dldesign_0_cycle1_af2pred (protein)
chain: EQYFTDRDIAAAEAAAAKYAALAADPEARAYAARFREAAALIRDPATRAEGIDLLAATEAAAAAHAKALAA
B2: d1r6_design_ppi_17_dldesign_0_cycle0_af2pred (protein)
chain: MDFAASAQAAQRDAERLAERGIASGDAADLRRATEAVEQLLEIVQGLAAQGAAEAGEQLQAAVERTRAALERTRAAAAAAEAAAA
B3: d1r6_design_ppi_81_dldesign_0_cycle1_af2pred (protein)
chain: AATQQILITAAVMLEERLDELGRAAEVAAMALLYGAAFGSLEKAREKLEELAATLSAEEAARARATFDEAVAAAQAAA
B4: d1r6_design_ppi_106_dldesign_0_cycle0_af2pred (protein)
chain: AAISRAMYHHALGLADAANREAHLAAAAALRAALSPEDAARAEAQIAKIEAAAAANQAAAAAARAARAAAA
B5: d1r6_design_ppi_106_dldesign_0_cycle1_af2pred (protein)
chain: DLISKAVYYYALGIADPANAAEYKAKAQAEIDKLSPEEAAKAKAELEKVTKSQEELAAKSAERAAARAAAA
B6: d1r6_design_ppi_166_dldesign_0_cycle0_af2pred (protein)
chain: SAVAADGAAALAVAADLMAAGKEYAAAGDLANAARAYQSARALAATMAAAAAAAGDAATAAALAAAAAAAAAAEAEVKA
B7: d1r6_design_ppi_250_dldesign_0_cycle0_af2pred (protein)
chain: SAALAAARGAILQAALSLGVERAREAFARVEASDPAEAAALAEALAAEAAARDPAIGARAAAGAAALRAA
B8: d1r6_design_ppi_265_dldesign_0_cycle1_af2pred (protein)
chain: AAAQARALGAVAKQAVLDGKFDEAKQLIEGLVNLAQADPAAAPQAAKEMKEIAKAAEEKAKADPANAAKYKALAKVAAAAAKEAEKAA
B9: d1r6_design_ppi_480_dldesign_0_cycle1_af2pred (protein)
chain: AAETQQAADIIIANAEHAKRLAKENPEAGEKLVEVLEESAKWVEAKDPEAGAKAKKAVEEAKKVAEAVKAAREAAKALA
B10: d1r6_design_ppi_612_dldesign_0_cycle1_af2pred (protein)
chain: GAALEEQAKKIAEEAIEKIKKGAETGSLSPEEILALASKTVAQLSAIAIASKGGVAAGAGAVEVQKVAAEAL
B11: d1r6_design_ppi_627_dldesign_0_cycle1_af2pred (protein)
chain: DEVQREIRERVERGRETAKRAAQHPATAPIAAAIRATAERAEAASSDPERALNYAQMTDVAIANGELALAQVAA
B12: d1r6_design_ppi_647_dldesign_0_cycle0_af2pred (protein)
chain: SKAELLAYKALAAAAKNALEQVKTGEEAEKAVESLKKMAEALGDEETAKLAEEALKAIKKSKEEGEKKLEEAKKYAEKKAKEAA
B13: d1r6_design_ppi_671_dldesign_0_cycle1_af2pred (protein)
chain: AVEEALKKAEEAAKELEKVAKELGDKEAKEKAKQVKSLIEFAKVAAEAGDEKTALHAAKQAKELAEKALKEAKAKLEAKKAEEEKLKK
B14: d1r6_design_ppi_725_dldesign_0_cycle0_af2pred (protein)
chain: AELAATHMAGVEALNRARAAAVALVALDPARGAAWLAEADELGRRLNEAAADASRAEELKRITEELEKLAERIAAERDAAAA
B15: d1r6_design_ppi_754_dldesign_0_cycle1_af2pred (protein)
chain: GKEEELLKKAKEYFEEAEKYIKELEEVAAKAGPAAKGLVTFTKNYFERLKAKAEKATPEEALKLAKEAYDFAKDALEAAKTTLAALE
B16: d1r6_design_ppi_780_dldesign_0_cycle1_af2pred (protein)
chain: NAAATRAFSLAVARQAEETAKQVAGVDPELAKKLKELAKEVRKLAADPATHLQAVEATIEALKAIGEANKKLA
B17: d1r6_design_ppi_905_dldesign_0_cycle0_af2pred (protein)
chain: AAVEAAQEEALRALEEARALAREVLAADPERAARVAARIEEAAELVRDGEKINEGLALLVELAAESPAEVKPALMRAAALAGRAYVLR
B18: d1r6_design_ppi_906_dldesign_0_cycle0_af2pred (protein)
chain: AAAAQAEVTIKMGEAVIKQGEEWIEHPEYAEHAAKLLEAVADIAKATAKAAAAADAELAKKVEETRKKLEEVREKAKAVAEA
B19: d1r7_design_ppi_3_dldesign_0_cycle1_af2pred (protein)
chain: AAEAAALYEATRAAAEALARVDPALAAEAARLRGQALRYYSLTFVDPAAGRAGVAAVLAEAKRLLAAARARA
B20: d1r7_design_ppi_24_dldesign_0_cycle0_af2pred (protein)
chain: SELGAILDRASEVSKRAVEVEKKAKEKGLEEALELAREALKEVQAALSLIAKGGDLADAQAKLEEGEKLLEEAEKKLKEE
B21: d1r7_design_ppi_29_dldesign_0_cycle1_af2pred (protein)
chain: SAATAVALAQAAITFGRSALAAAERAPPERGAKILEAAAEILTAAAAQAPALAAETQALAAEARERAAELAAAAAA
B22: d1r7_design_ppi_71_dldesign_0_cycle1_af2pred (protein)
chain: DYAAQQLALTTRAQEVAERAKKAGKELGNPEEAKKIQQLASLAQALAINPATFPQAEKKLEEAEKRAKKLEKKAKE
B23: d1r7_design_ppi_74_dldesign_0_cycle1_af2pred (protein)
chain: AKEKAEELYKKFSEEINKSLALLGKAGLAAVEDPAKGAELFKKAKAELEEAKKYAKKLEELDPELGKKAKAELKKVQDLYDGTYKANV
B24: d1r7_design_ppi_77_dldesign_0_cycle1_af2pred (protein)
chain: SAVEDAANAIWEAAKAMAKAVPEAAATVDKLAREAVRALMLGDYEKAAKIVKEMAKAVAKADPKAAKKAEELAKKTVAKIKAA
B25: d1r7_design_ppi_147_dldesign_0_cycle1_af2pred (protein)
chain: AAAAAKATAKQIAAIAEEAIAKVKAATPEEAKKIAAEANQQIRALAAAAAAAHPEVAAAVAAAATAAIQRVLSTAIEVVSA
B26: d1r7_design_ppi_241_dldesign_0_cycle0_af2pred (protein)
chain: SELEARGERIKREAEELRRRAEASTDAEEALAYATELVALAAEAAALGDSEAASVAVRAAAAAHAHAQALRA
B27: d1r7_design_ppi_252_dldesign_0_cycle1_af2pred (protein)
chain: VKEEAVALAKEAAALAREAAELLAPDPLLAAQAQRLAERAEELAERAKAASEEEAKELLEEARVLLAQAELLLTIARQR
B28: d1r7_design_ppi_270_dldesign_0_cycle1_af2pred (protein)
chain: SMEKALEYLEKAKKSLEEGDKAKAAGDKARALGYYQLAAAYAKSAAHLAKDNPELAKEAKELEKEAKAKLAEVRAA
B29: d1r7_design_ppi_290_dldesign_0_cycle0_af2pred (protein)
chain: SAEAAEAEAAAARELAREMYALTPEEAAERMTALFLESPGRALRAATELVRAEGPAALPLAQAWLRAGVAAAQAA
B30: d1r7_design_ppi_300_dldesign_0_cycle0_af2pred (protein)
chain: MQVMLDAGEYLAKALKATGLEEAKEMAEEVLKAMKEAASLSPEEAESILGELMRKTIAKTGVVGAQAAALAYAHLAELKAA
B31: d1r7_design_ppi_302_dldesign_0_cycle1_af2pred (protein)
chain: SPVAAQAEALRDAAVAVAKTGNPEAAAAAAHAAVAQMNRLALAHPEENATASSEAVATLEEVDRLRAAQRAAAG
B32: d1r7_design_ppi_304_dldesign_0_cycle0_af2pred (protein)
chain: AAEAAAAAAATARASAAMAAFARRRLEEGAAAGPEALARAVAELEALAAHADPAIGAALRAALAATLAALAAAA
B33: d1r7_design_ppi_322_dldesign_0_cycle0_af2pred (protein)
chain: MTLEDLKRAAKAYLHGLANLAAGLGLEELAKKLREAAANVDDAKALKEGAELAKELAALSTPEAAEFAKLAAEVAKAAAKAVEAA
B34: d1r7_design_ppi_351_dldesign_0_cycle0_af2pred (protein)
chain: EELEEKKKKAIELLKKAKEKAEKIGDTAVAAAAENAIKAIEAGNLEAAISNARLAKAIAAEDPALKEAAELAKKALEELEEAKKLAEA
B35: d1r7_design_ppi_393_dldesign_0_cycle1_af2pred (protein)
chain: EKLHPQAVAALKAQARNAAKLDPETMKKMAENVAKLVTLLSPAKAKEAEKVKELLLKAAEAKKKGAGEETLKALVEEAAKVIAE
B36: d1r7_design_ppi_396_dldesign_0_cycle0_af2pred (protein)
chain: SSPVEQAMKVIEKYMKELAKVVGQEKADAAKNLLFGALAKGVHAGVEAAKAELQAAAKEIQKEIKDPEAQKIIQEATKEAIKELE
B37: d1r7_design_ppi_420_dldesign_0_cycle1_af2pred (protein)
chain: MTKAEVVAEAIAVAKEAAKIAKANKESPEVQELQKKALDLAFKALASNDAAEAQKYAEKAKEVKKELEKKAKEL
B38: d1r7_design_ppi_446_dldesign_0_cycle1_af2pred (protein)
chain: GEAARNAEEIFADSRERARALAAEYRASGDPADLAIAAELEEALARAEEEGPAGGVRLIILTDGILQARAAAAA

Molecular target: CD276, Q5ZPR3
Sequence (Q5ZPR3 whole entry): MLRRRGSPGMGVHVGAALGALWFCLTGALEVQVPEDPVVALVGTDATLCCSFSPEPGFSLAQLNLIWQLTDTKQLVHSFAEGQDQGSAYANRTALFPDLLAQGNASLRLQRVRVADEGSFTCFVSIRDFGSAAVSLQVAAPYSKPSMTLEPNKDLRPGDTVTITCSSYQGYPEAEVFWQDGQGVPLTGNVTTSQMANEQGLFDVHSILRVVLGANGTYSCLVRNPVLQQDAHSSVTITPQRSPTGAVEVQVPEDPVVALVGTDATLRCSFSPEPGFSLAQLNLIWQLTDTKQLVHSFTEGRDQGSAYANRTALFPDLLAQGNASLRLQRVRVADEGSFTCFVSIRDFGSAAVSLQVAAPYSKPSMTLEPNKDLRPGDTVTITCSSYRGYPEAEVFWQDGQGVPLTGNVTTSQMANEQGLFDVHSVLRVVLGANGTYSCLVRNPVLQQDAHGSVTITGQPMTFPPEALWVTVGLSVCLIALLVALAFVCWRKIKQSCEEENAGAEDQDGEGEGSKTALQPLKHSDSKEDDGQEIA

| Binder | binding in a display sort |
| --- | --- |
| B1 | not found |
| B2 | not found |
| B3 | not found |
| B4 | not found |
| B5 | not found |
| B6 | not found |
| B7 | not found |
| B8 | not found |
| B9 | not found |
| B10 | not found |
| B11 | not found |
| B12 | not found |
| B13 | not found |
| B14 | not found |
| B15 | not found |
| B16 | not found |
| B17 | not found |
| B18 | not found |
| B19 | not found |

| Binder | binding in a display sort |
| --- | --- |
| B20 | not found |
| B21 | not found |
| B22 | not found |
| B23 | not found |
| B24 | not found |
| B25 | not found |
| B26 | not found |
| B27 | not found |
| B28 | not found |
| B29 | not found |
| B30 | not found |
| B31 | not found |
| B32 | not found |
| B33 | not found |
| B34 | not found |
| B35 | not found |
| B36 | not found |
| B37 | not found |
| B38 | not found |
